From PubChem
Hits are enriched below; roughly 1.7% of the tested compounds scored in any of these assays.
SSB-PriA inh = K. pneumoniae PriA-SSBct interaction inhibition; AlphaScreen SSBct-PriA binding, biotinylated peptide; inhibition, % at 33 µM; 0.6% of 430,000 active; AID 1272365; in the data active = inhibition mostly above about 37%, no sharp cut-off; inactive = mostly below about 20%;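 also: plate controls were negative control peptide for no effect and reference peptide for full effect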
3CLpro inhibitor = SARS-CoV 3CLpro protease inhibition; recombinant SARS-CoV 3CLpro, quenched FRET peptide cleavage; inhibition, % at 6 µM; 0.14% of 290,000 active; AID 1706; in the data active = inhibition above about 12%
RecA intein inh = inhibitors of M. tuberculosis RecA intein splicing. P9WHJ3. cell-free RecA intein splicing, fluorescence. inhibition, % (test concentration not listed). 0.75% of 290,000 active. AID 2221; in the data active = inhibition above about 30%;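 also: 0% = vehicle wells and 100% = reference inhibitor control wells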
DUSP3 inh = inhibitors of human VHR1 phosphatase (DUSP3); 0.52% of 290,000 active; P51452; inhibition, % at 13.3 µM; recombinant VHR phosphatase, pNPP absorbance; in the data active = inhibition above about 50%
Target sequence (P51452 whole entry, looked up): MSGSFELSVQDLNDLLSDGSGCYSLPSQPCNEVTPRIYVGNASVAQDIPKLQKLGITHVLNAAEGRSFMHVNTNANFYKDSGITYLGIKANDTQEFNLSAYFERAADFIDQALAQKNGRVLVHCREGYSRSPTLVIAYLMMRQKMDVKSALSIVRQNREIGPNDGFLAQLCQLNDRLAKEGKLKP
CCHFV vOTU inh = blocks the CCHF virus ovarian tumor domain protease; CCHFV vOTU protease, Pep-AMC fluorescence; inhibition, % at 11.5 µM; AID 651958; 0.55% of 370,000 active; in the data active = inhibition above about 30%; also: 0% = vehicle wells with enzyme and 100% = no enzyme wells
* = called active by the depositor; . = no result shown; ! = repeats disagree.

SMILES	SSB-PriA inh	3CLpro inhibitor	RecA intein inh	DUSP3 inh	CCHFV vOTU inh
Cc1noc(C)c1S(=O)(=O)N1CCc2oncc2C1	-1	.	.	.	.
O=C(c1ccc(Oc2ccc([N+](=O)[O-])cc2)cc1)N1CCCCCC1	12	-5	4	13	1
CSCc1ccc(C(=O)Nc2nc(-c3ccccn3)cs2)cc1	114*	.	.	.	.
COc1ccc(S(=O)(=O)C2CN(C(=O)CCc3ccc(C(F)(F)F)cc3)C2)cc1	0	.	.	.	.
CCOC(=O)C1=c2s/c(=C\c3cccnc3)c(=O)n2C(N)=C(C(=O)OC)C1c1cccnc1 (centres undefined)	.	1	2	52*	19
COc1cc(/C=C/C(=O)N2C(=O)c3cccc(N)c3C2=O)cc(OC)c1OC	-23	7	-69	55*	-2
CCC(CC)C1C(C#N)=C(N)Oc2n[nH]c(-c3ccccc3)c21 (centres undefined)	-9	5	4	-2	19
Fc1ccc(Oc2nc(-c3ccccc3)nnc2C(F)(F)F)cc1	-4	1	62*	21	7
COc1ccc(F)cc1-c1cc(C(=O)Nc2ccc(NC(C)=O)cc2)[nH]n1	.	.	.	.	15
CCCCOc1ccc(C(=O)Nc2ccc3c(c2)CC(=O)N3C)cc1	14	.	.	.	.
Cc1ccc(S(=O)(=O)NCc2ccc(C(=O)N3CCN(c4ccccc4)CC3)cc2)cc1	4	1	-3	53*	13
O=C(Cn1c(=O)oc2ccccc21)N1CCN(c2ccc(N3CCOCC3)nn2)CC1	-16	-2	-4	54*	-32
CNC(=O)COc1ccccc1C(=O)Nc1ccc2c(c1)oc1ccccc12	-8	0	3	55*	-4
CCCOc1ccc(C=NNC(=O)CN2CCCCC2)cc1OCC	-8	.	.	.	.
CCOC(=O)CSc1nc2c(sc(=S)n2-c2ccccc2)c(=O)n1-c1ccc(OC)cc1OC	-7	-5	-19	53*	-6
Cc1ccc2c(c1)c1nnc(SCC(=O)Nc3ccc(N(C)C)cc3)nc1n2CC(=O)O	2	-5	39*	-16	11
Cn1ccc2cc(C(=O)Nc3nc(-c4ccccn4)cs3)ccc21	110*	.	.	.	.
Cc1ccc(NC(=O)c2cc(=O)c3ccccc3o2)c(C)c1	-16	1	0	58*	4
CC1CCN(c2oc(-c3ccccc3Cl)nc2C#N)CC1	49*	-1	-2	10	7
Cc1ccc(NC(=O)c2cnc(SCC(=O)Nc3ccccc3C(F)(F)F)n(C)c2=O)cc1C	-7	.	.	.	.
O=C(CN1C(=O)NC2(CCCc3ccccc32)C1=O)N1CCN(C(=O)c2ccco2)CC1 (centres undefined)	6	-11	.	54*	0
O=C(NCc1cccs1)C1CCN(c2ccc(-c3ccc(F)cc3)nn2)CC1	0	.	.	.	.
COC(=O)CCCC1=CC2=C(c3ccccc3)C(=O)C(C)(OC(=O)C3CCCC3)C(=O)C2=CN1CCCCO (centres undefined)	-6	.	39*	11	6
COC(=O)CCCC1=CC2=CC(=O)C(C)(OC(=O)c3cnc4ccccc4n3)C(=O)C2=CO1 (centres undefined)	.	.	-6	.	.
C[C@@H]1CN([C@@H](C)CO)C(=O)CCCn2nncc2CO[C@@H]1CN(C)C(=O)Nc1ccccc1C(F)(F)F	.	.	.	.	27
SMILES	SSB-PriA inh	3CLpro inhibitor	RecA intein inh	DUSP3 inh	CCHFV vOTU inh
CCOc1ccc(-c2csc(SCc3ccc(C(=O)NCc4ccccn4)o3)n2)cc1	14*	.	.	.	.
c1coc(-c2nc3ccccc3nc2-c2ccco2)c1	-1	1	-14	2	51*
Cc1cc(C(=O)Nc2nnc(-c3cc(C)nn3C)o2)on1	49*	.	.	.	.
COc1ccc(NC(=O)c2ccc(S(=O)(=O)N3CCOCC3)cc2)cc1OC	-5	.	.	.	.
CCN(c1ccc(NC(=O)COC(=O)c2cc3ccccc3oc2=O)cc1)C(C)C	54*	-2	0	-3	10
CN1CCN(C(=O)C2CCN(c3ncnc4c3nc3n4CCCCC3)CC2)CC1	-3	-1	0	11	-4
CCCNC(=O)CCc1nnc2ccc(N3CCC(C)CC3)nn12	4	3	0	1	2
COc1ccc(C(=O)c2cc3c(cc2[N+](=O)[O-])OCCO3)cc1	-4	0	-43	13	-2
Cc1ccc(S[C@@H](CCN2CC[C@H](C)CCC2=O)c2ccccc2)cc1	-21	1	30*	9	8
COc1ccc(C(=O)NCc2cnn(C)c2C)cc1OC1CCN(C(C)C)CC1	-9	-1	-4	54*	8
CN(C)CCCN(C(=O)c1ccc(S(=O)(=O)N(C)Cc2ccccc2)cc1)c1nc2c(F)cccc2s1	39*!	7	4	14	6
Cc1cc(C)c(-n2c(O)c(C=NNC(=O)c3ccncc3)c(=O)[nH]c2=O)c(C)c1	3	.	.	.	.
CCc1ccc2oc(-c3ccc(OC)cc3)cc(=Nc3c(C)n(C)n(-c4ccccc4)c3=O)c2c1	44*	4	3	48	-138
Cn1nc([N+](=O)[O-])c(C(C#N)c2nc3ccccc3s2)c(Cl)c1=O (centres undefined)	92*	.	.	.	.
COc1ccc(OCc2nc(C#N)c(NCCCn3ccnc3)o2)cc1	-7	1	-1	3	9
CCN(Cc1ccccc1)S(=O)(=O)c1ccc(C(=O)N(CCCN(C)C)c2nc3ccc(F)cc3s2)cc1	37*!	4	8	2	6
CCN(CC)CCN(C(=O)c1cc2ccccc2cc1OC)c1nc2ccc(OC)cc2s1	45*	-3	10	-2	8
NCc1ccnc(-c2ccccn2)n1	126*	.	.	.	.
CSc1cccc(NC(=O)CSc2cc(N3CCSCC3)ncn2)c1	2	.	.	.	.
COc1ccc(NC(=S)N=C(Nc2ccc(C)cc2)c2ccccc2)cc1	46*	.	.	.	.
COC(=O)CN(C)C(=O)c1ccc(OC)c(OC2CCN(C(C)C)CC2)c1	-16	-8	-3	57*	-11
c1ccc(CNc2nc(-c3ccccc3)nc3ccccc23)cc1	-40	0	17	8	1
COc1cccc(-c2ccnc3[nH]n(-c4ccccc4)c(=O)c23)c1	0	3	-4	51*	10
c1ccc(C2=NNC(=NCc3ccc4c(c3)OCO4)SC2)cc1	47*	-5	7	36	-10
CN(C)C(=O)C1CCNCC1	39*	.	.	.	.
CC(=O)c1ccc(N2CCN(C(=O)c3snc(-c4cccc(F)c4)c3N)CC2)cc1	0	.	.	.	.
Cc1ccc(N=C2SC(C(=O)Nc3ccc(OC(F)(F)F)cc3)C(N)=C2C(=O)Nc2c(C)cc(C)cc2C)cc1 (centres undefined)	17	9	.	28	30*
O=C(NCCc1nc(C2CC2)cc(C(F)(F)F)n1)C1CC1	-2	.	.	.	.
Cc1ccc2nc3c(cc(C(=O)NC4CCCC4)c(=N)n3C3CCCCC3)c(=O)n2c1	1	2	-396	58*	-75
COc1ccc(N2C(=NC(=O)C3CCCO3)SC3CS(=O)(=O)CC32)cc1 (centres undefined)	-13	-2	3	56*	0
